# Laboratory results taken from paper PMC13494018.
# A number with no mark means an inactive call. The rule behind the calls is not given here.
# B1: design_598_15ab41e9-cad4-4381-8935-81f74b313fe8_2441_dldesign_0_cycle1_af2pred (protein)
# chain: AKEKAEELAKKAREGIERAERRVEEGKKKSKKDAAIYSYSAAELLDSVAAGIVKELLKEDPELGKKVAEEVEKAREEALKEAEKYES
# B2: design_598_15ab41e9-cad4-4381-8935-81f74b313fe8_1668_dldesign_0_cycle1_af2pred (protein)
# chain: KEKVKKELEESKKELEKTLEKIKELVSSLPEEEREALAKGLVDPKTALEAAKKIAEAVGKEGANAAQEAISERRAIEQYEKILE
# B3: design_598_15ab41e9-cad4-4381-8935-81f74b313fe8_1969_dldesign_0_cycle1_af2pred (protein)
# chain: AAAAAKKAQAKKLVGLGLFYYLDYLAGGPESSKEKGDAYYAAAAALDPATAAEAKAKADKIAARFKKDVEEAKK
# B4: design_598_15ab41e9-cad4-4381-8935-81f74b313fe8_2338_dldesign_0_cycle1_af2pred (protein)
# chain: AEEKAKELYAKGEKLYKEGLKADKETGKEYFTKAAEYFKAAAEEFKKAGNVVGAGYAESKAERAKEAAELL
# B5: design_598_15ab41e9-cad4-4381-8935-81f74b313fe8_2180_dldesign_0_cycle1_af2pred (protein)
# chain: AEAAEKAAAKAVINEAYDLLGSSTAEEALKYAEEKAKEAKAAGKKIVADAAEKTAKVLKRIAEDEKEAKK
# B6: design_598_15ab41e9-cad4-4381-8935-81f74b313fe8_1756_dldesign_0_cycle1_af2pred (protein)
# chain: GFKEEAEKKMEKVLEEAKKASVKEAATIVREAYAELKGIGHLLEKKGKKEEGKFAEEVAKKVLEEGKKIVEEKAAA
# B7: design_599_7ce25d4d-e004-4b84-a16f-baf856d943ab_80_dldesign_0_cycle1_af2pred (protein)
# chain: SKAAEKAEAQKAKEEATKAAEEAAKEAKKAGLEDLAKYLENAKKTADAKAQASSDPAEAKKYYEKYKATATRLLEDLKKAE
# B8: design_598_15ab41e9-cad4-4381-8935-81f74b313fe8_2298_dldesign_0_cycle1_af2pred (protein)
# chain: SKKAEQTLFRAEALGEAVTEAAEQLDPALGARVRERAKELIERAKKDGTLEAAEKALEEMRRLAEEVRAAIEAA
# B9: design_598_15ab41e9-cad4-4381-8935-81f74b313fe8_2343_dldesign_0_cycle1_af2pred (protein)
# chain: ASEELWKKAQEIATKAVAAAQARYAAEGKYEELDKDIDKIYELAVEAAKEGEEGLKKLEEMRKEAEEAAKKALEAA
# B10: design_598_15ab41e9-cad4-4381-8935-81f74b313fe8_1677_dldesign_0_cycle1_af2pred (protein)
# chain: DVAALIAKAAALVDDPSKAAEALKYLVAAREKALSEGDAAALKQIAAVAAEGAKKAPPEYAKGFKLLANTAKSIAEDLEK
# B11: design_599_7ce25d4d-e004-4b84-a16f-baf856d943ab_160_dldesign_0_cycle1_af2pred (protein)
# chain: AVKEQTEKTVAATRAAAEAVPEYGEELEKGARVIERLVKDGFLEGAIDVANAIAKFSREVAAEVSEEQAAILKEAADLAEELAKLAK
# B12: design_598_15ab41e9-cad4-4381-8935-81f74b313fe8_1691_dldesign_0_cycle1_af2pred (protein)
# chain: DKEAEAKKIEAAAKKNAEAALADAEKAKEYAKAGDKSKAKQYSESAKIYLELAGTAAKKGAGYPTAPEIKKLYEDTKAKVEEILKEA
# B13: design_598_15ab41e9-cad4-4381-8935-81f74b313fe8_1648_dldesign_0_cycle1_af2pred (protein)
# chain: KKEEAKKELLEKVKKLEEEGEKLLEEKTPKEARAKALEKGKEIMKEAEKAIKDPETKEAGKEAKKKAAEAMAKLYEKAAEKEAKE
# B14: design_599_7ce25d4d-e004-4b84-a16f-baf856d943ab_135_dldesign_0_cycle1_af2pred (protein)
# chain: MEEEEGEKKVEEAKKKLSAALYEYADMSVNEETLKEGRKKVEEAVKEALELGKKSTPETAEKLKKAAEKALKVAERIEEAS
# B15: design_598_15ab41e9-cad4-4381-8935-81f74b313fe8_2059_dldesign_0_cycle1_af2pred (protein)
# chain: GEKEELKEKAKKLKELAKKAVEKAKKAAEENPEAKPLAEKAKELAEEAIKLAEEGTKESLEKAAKILQELREVTAEAEFIARKG
# B16: design_598_15ab41e9-cad4-4381-8935-81f74b313fe8_2011_dldesign_0_cycle1_af2pred (protein)
# chain: KLEEYKKKIKEKAKEMGKSLDPEERKKLLEEIKKLAKEASKELGEKEEIEKFAAEEAHEGLEQASENRFKS
# B17: design_598_15ab41e9-cad4-4381-8935-81f74b313fe8_1784_dldesign_0_cycle1_af2pred (protein)
# chain: ADEEGKKLVKEKLEEAKKALEKAKAGDKKEALDAASTATRNAHKIEAFAKAVPVSEEVVKLAKEAVKELEKYEEKAAKLLAK
# B18: design_598_15ab41e9-cad4-4381-8935-81f74b313fe8_2408_dldesign_0_cycle1_af2pred (protein)
# chain: ELELLKERAELYERAAKAAEAGKLGAGIRLAAIAEDLIDLELGKKKEKELKASSREEALKILKKEAEKYKAKAKELA
# B19: design_598_15ab41e9-cad4-4381-8935-81f74b313fe8_1727_dldesign_0_cycle1_af2pred (protein)
# chain: SAAQLAASAKGRLLAVADYARAKGISEEAAELAEKAAEADVATAAELAEKAAKLLEEAGDEKLAERARKAAEKLKKAAKE
# Biological target: VTCN1, Q7Z7D3
# Sequence (Q7Z7D3 whole entry): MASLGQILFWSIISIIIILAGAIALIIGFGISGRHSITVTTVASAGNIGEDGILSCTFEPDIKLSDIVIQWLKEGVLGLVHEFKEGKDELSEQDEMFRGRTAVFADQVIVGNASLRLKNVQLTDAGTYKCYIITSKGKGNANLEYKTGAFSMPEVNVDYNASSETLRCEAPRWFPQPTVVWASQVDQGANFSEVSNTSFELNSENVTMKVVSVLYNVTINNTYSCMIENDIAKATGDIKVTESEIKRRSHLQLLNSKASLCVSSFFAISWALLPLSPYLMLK
row,Binder,binding in a display sort
1,B1,not found
2,B2,not found
3,B3,not found
4,B4,not found
5,B5,not found
6,B6,not found
7,B7,not found
8,B8,not found
9,B9,not found
10,B10,not found
11,B11,not found
12,B12,not found
13,B13,not found
14,B14,not found
15,B15,not found
16,B16,not found
17,B17,not found
18,B18,not found
19,B19,not found
